Rows were chosen to be rich in hits. Some 2.1% of all compounds tested hit in one or more screens of this group.
PGE2 EP2 inh: blocks the human prostaglandin E2 receptor EP2. 0.52% of 260,000 active. inhibition, % at 25 µM. P43116. AID 1422. C6 glioma cells expressing human EP2, cAMP TR-FRET; cells stimulated with saturating PGE2;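 active means percent inhibition above 40 after rounding to a whole number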;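 further: rat C6 glioma host cells with rolipram phosphodiesterase inhibitor present; the protocol text gives 20 µM as final concentration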
Target sequence (P43116 whole entry, looked up): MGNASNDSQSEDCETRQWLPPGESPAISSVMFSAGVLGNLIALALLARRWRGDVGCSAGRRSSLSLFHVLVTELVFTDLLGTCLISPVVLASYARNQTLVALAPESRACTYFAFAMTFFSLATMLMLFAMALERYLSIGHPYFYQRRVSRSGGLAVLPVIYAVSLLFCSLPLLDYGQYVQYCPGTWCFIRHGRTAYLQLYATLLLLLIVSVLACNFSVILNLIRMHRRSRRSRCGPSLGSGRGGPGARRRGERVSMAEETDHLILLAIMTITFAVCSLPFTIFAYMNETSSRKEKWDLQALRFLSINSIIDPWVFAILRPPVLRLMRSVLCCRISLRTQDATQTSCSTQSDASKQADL
Avidin fluor: compound fluoresces at 488/530 nm on avidin beads. compound fluorescence 488/530 nm, flow cytometry; hits give high values. fluorescence (KMESF) at 10 µM. 0.38% of 220,000 active; in the data active means fluorescence above about 47
GSH fluor: compound fluoresces at 488/530 nm on GSH beads; GSH beads flow cytometry, compound fluorescence 488/530 nm; hits give high values; fluorescence (KMESF) at 10 µM; 0.25% of 190,000 active; AID 1776; in the data active means fluorescence above about 89;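 further: glutathione beads carrying GST-tagged Bcl family fusion proteins plus one bare bead set; values are compound well signal with DMSO vehicle wells as background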
HMGR II inh: inhibitors of class II HMG-CoA reductase from Enterococcus faecalis; AID 1066; inhibition, % at 10 µM; purified E. faecalis HMGR, NADPH absorbance 340 nm kinetic; 0.41% of 190,000 active;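 active means inhibition above a set limit, the median over all tested compounds plus 3 SD, cut at about 9.5% in these data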;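 further: enzyme runs in reverse so mevalonate oxidation gives rising NADPH absorbance; 0% = complete reaction with DMSO and 100% = background rate lacking mevalonate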
EP2 modulator: modulators of human EP2 prostaglandin E2 receptor; P43116; induction, % at 25 µM; 0.83% of 260,000 active; EP2-expressing cells, cAMP HTRF FRET, PGE2 co-stimulation;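 active means compounds whose cAMP rise, as percent of the full-agonist control response, exceeds 60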;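 further: rat C6 glioma line stably carrying human EP2 under a CMV promoter; the protocol text gives 20 µM as final concentration; 100% = response of wells given 1 µM PGE2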
* = called active by the depositor; . = no result given; ! = a repeat was not active.

SMILES	PGE2 EP2 inh	Avidin fluor	GSH fluor	HMGR II inh	EP2 modulator
CC(C)NC(=O)COC(=O)c1ccc(Oc2ccccc2)cc1	12	9	265*	-1	-15
CCOc1ccc(-c2nnn(CC(=O)N3CCCC(C)C3)n2)cc1 (stereo unspecified)	1	10	20	13*	-29
Cc1cc(C)c(NC(=O)/C(=C/c2ccccc2)c2ccccc2)c(C)c1	3	7	5	-5	62*
CNC(=O)CSc1nnc(-c2ccc(OC)c(OC)c2)n1C	10	.	.	.	-15
CCn1c(N)c(C(=O)NC)sc1=S	12	8	87*	-4	14
CCC(=O)CCC(=O)c1ccc2ccccc2c1	9	1	6	-6	-22
CC1Cc2ccccc2N1C(=O)CN1C(=O)C(=O)N(Cc2ccccc2)C1=O (stereo unspecified)	15	7	260*	0	28
C=CCSC1=N/C(=C\c2ccc3c(c2)OCO3)C(=O)S1	11	11	32	1	6
O=C(CN1CCC2(CC1)NC(=O)c1ccccc1O2)NCc1ccco1	6	.	.	.	-11
O=c1ccsn1Cc1ccccc1	65*	3	10	-3	-43
CC1(C)Cc2c(C#N)c(NCc3ccco3)nc(-c3ccco3)c2CO1	5	15	21	12*	39
CCC(c1nnnn1C(C)(C)C)N(Cc1ccc(OC)cc1)Cc1cc2cccc(C)c2[nH]c1=O (stereo unspecified)	13	.	.	.	9
Brc1cc2c(cc1Cn1c(-c3cncs3)nc3ccccc31)OCO2	7	21	25	-4	50
COc1cccc(N2C(N)=NC(N)=NC2(C)C)c1	8	6	13	-1	14
CC(C)CCOc1ccccc1C(N)=O	1	23	12	9.7*	8
Cc1nn(-c2ccccc2)c(Cl)c1/C=N/NC(=O)c1ccc(NS(=O)(=O)c2cccs2)cc1	23	10	13	9.6*	-13
C/C=C/Cn1c(SCc2ccccc2)nc2c1c(=O)[nH]c(=O)n2C	10	17	10	2	66*!
C=CCn1c2cc(C)oc2c2cnn(CC(=O)NC3CC3)c(=O)c21	.	.	.	.	-37
CCn1c2ccccc2n2c(=O)n(CC(=O)Nc3ccccc3-c3ccccc3)nc12	10	.	.	.	-2
N#Cc1c(C(F)(F)F)cc(C2CC2)[nH]c1=O	9	85*	23	6	22
CN1[C@@H](C(=O)NCc2ccccn2)C[C@@H](c2cccs2)NS1(=O)=O	.	.	.	.	85*
CC(C)Cn1c(=O)c(C(=O)NCc2ccccn2)c(O)c2ccccc21	15	5	36	0	62*
CCOc1cccc(Nc2c3c(nc4ncnn24)CCC3)c1	15	.	.	.	2
Nc1[nH]n2c(=O)c3c(nc2c1N=Nc1ccc(Cl)cc1)CCCC3	11	8	7	0	64*
CCN1CCN(c2ccc(NC(=O)c3ccc([N+](=O)[O-])o3)cc2Cl)CC1	116*!	8	18	-6	-156
SMILES	PGE2 EP2 inh	Avidin fluor	GSH fluor	HMGR II inh	EP2 modulator
CCOc1ccccc1-c1n[nH]c(=S)o1	40*	7	4	1	41
CCOC(=O)c1c(-c2ccccc2)csc1NC(=O)C1CCCO1 (stereo unspecified)	8	11	29	0	64*!
COc1cccc(-c2cnc(NCc3cc(Cl)ccc3O)n2C)c1	9	55*	21	-2	-21
O=C(Nc1ncc(Cc2ccccc2Cl)s1)c1cccs1	11	.	.	.	-1
CCNC(=S)N(Cc1cc2ccc(C)c(C)c2[nH]c1=O)C1CCCCC1	23	.	.	.	-35
O=C(COc1ccccc1)N1CCN(c2ccc([N+](=O)[O-])c(N3CCCCC3)c2)CC1	7	54*	30	-2	13
Nc1c(C(=O)C2CC2)sc2nc(-c3ccccc3)cc(C(F)(F)F)c12	10	5	126*	-8	48
O=C1CCCc2ccccc2N1Cc1ccc(Cl)cc1	12	14	19	-4	40
O=C(Oc1ccc2cc(Br)ccc2c1)c1cccnc1	6	15	33	-2	-11
O=C(Nc1ccccc1Cl)NC1CC2CCCC(C1)N2Cc1cccs1 (stereo unspecified)	10	.	.	.	-104
COc1ccc(CC(=O)N2N=C(c3ccncc3)CC2(O)C(F)(F)F)cc1OC (stereo unspecified)	5	.	.	.	-2
Cc1cc(N2CCN(Cc3cn(C)nc3-c3cccc(Cl)c3)CC2)cc(C)n1	8	12	11	6	-35
CCn1c2ccccc2c2cc(NC(=O)CN(C)CC(=O)Nc3ccc(N4CCOCC4)cc3)ccc21	8	10	23	-9	-76
OC(c1cc(C(F)(F)F)nc2c(C(F)(F)F)cccc12)C1CCCCN1 (stereo unspecified)	16	.	.	.	-22
COc1cc(OC)cc(C(=O)N2CCN(C(=O)COc3ccc4ccccc4c3)CC2)c1	3	6	39	-1	-43
Cc1cc(-c2[nH]nc3c2C(c2ccc(C(F)(F)F)cc2)C(C#N)=C(N)O3)c(C)s1 (stereo unspecified)	12	.	.	.	61*
Cc1nc(SC2CC(=O)N(c3ccccc3)C2=O)n[nH]1 (stereo unspecified)	29	6	10	13*	17
COc1ccccc1NC(=S)N(Cc1ccccc1)Cc1ccccn1	7	12	12	-3	34
Nc1nonc1/C(=N/O)N1CCN(CCO)CC1	22	9	261*	-2	24
CCCn1c(=O)c(C(=O)Nc2ccccc2F)c(O)c2ccccc21	17	.	.	.	9
Cc1cccc(NC(=S)NC(=O)c2ccc(OC(C)C)cc2)n1	9	.	.	.	24
CC(C)c1ccc(C(=O)Nc2ccc(N3CCN(S(C)(=O)=O)CC3)cc2)cc1	6	.	.	.	-19
Cc1ccc2nc(C)c3c(c2c1)SCC3	10	102*	.	.	6
C/C(=N/NC(=O)c1cc(O)c(O)c(O)c1)c1ccc([N+](=O)[O-])cc1	7	0	9	21*	22
CCOC(=O)c1nc(NCCc2ccccc2)sc1C	8	25	25	11*	-75
SMILES	PGE2 EP2 inh	Avidin fluor	GSH fluor	HMGR II inh	EP2 modulator
Cc1ccc(NC2=C(NCCO)C(=O)c3ccccc3C2=O)cc1	11	49*	11	-3	16
C=C[C@@H](C1=CC(=O)C(OC)=C(OC)C1=O)c1ccccc1	120*	.	.	.	-32
CCC(c1nnnn1C(C)(C)C)N(Cc1ccccc1)Cc1cc2cc(OC)ccc2[nH]c1=O (stereo unspecified)	12	.	.	.	68*
CCN(CC)c1ccc(/C=c2\sc3nnc(-c4ccccc4Cl)n3c2=O)cc1	10	28	104*	-4	5
Cc1ccccc1Cn1cc(/C=N/n2cnnc2)c2ccccc21	7	11	24	3	64*
COc1ccc(-c2noc(COc3ccc4c(c3)OCO4)n2)cc1	99*	8	20	5	-17
CC1(C)CC(NC(=O)C(=O)NC2CC(C)(C)N(O)C(C)(C)C2)CC(C)(C)N1O	11	.	.	.	-5
COc1ccc(-n2c(SCC(=O)Nc3cccc(C(F)(F)F)c3)nnc2-c2cccnc2)cc1	10	.	.	.	2

Assay outcomes as filed in PubChem.
